In PubChem BioAssay AID652054 (National Center for Advancing Translational Sciences (NCATS), 2013):
The campaign covered roughly 360,000 compounds. About 9,100 (2.5%) were called active. Another 4% or so got no clear call; they are omitted. The entries come from a sample that favours actives as a whole. Values without a mark were called inactive. Rule as the data show it: active = max response below about -50%; inconclusive = no clear call, values can overlap the other calls; inactive = above that.

Target: D(3) dopamine receptor (Homo sapiens) (UniProt P35462)
Sequence (P35462 whole entry, looked up): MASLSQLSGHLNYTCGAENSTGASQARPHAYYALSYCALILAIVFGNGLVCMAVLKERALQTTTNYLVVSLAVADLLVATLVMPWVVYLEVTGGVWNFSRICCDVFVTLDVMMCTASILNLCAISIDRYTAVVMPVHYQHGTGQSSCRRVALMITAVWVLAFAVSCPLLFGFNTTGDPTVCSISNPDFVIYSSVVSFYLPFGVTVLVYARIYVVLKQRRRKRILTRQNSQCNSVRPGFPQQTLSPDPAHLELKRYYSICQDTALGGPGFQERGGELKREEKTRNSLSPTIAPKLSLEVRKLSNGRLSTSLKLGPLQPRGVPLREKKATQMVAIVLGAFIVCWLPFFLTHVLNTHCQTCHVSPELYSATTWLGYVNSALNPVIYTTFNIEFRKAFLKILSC
Test: qHTS of D3 Dopamine Receptor Antagonist: qHTS
Details: D3R cells, DiscoveRx beta-arrestin luminescence, antagonist mode; stronger effect = lower value
Source text: D3 DARs represent a very important target for the treatment of several neuropsychiatric disorders. Indeed, one of the most promising therapeutic applications for the D3 DAR is in the area of addiction and related disorders. […] These findings have been observed with a number of addictive substances including cocaine, amphetamine, nicotine, and alcohol. […] Antagonism of the D3 DAR may also be therapeutic in the treatment of schizophrenia or psychosis. […] Since the D3 DAR is expressed in areas of the CNS associated with the control of mood and emotion, it has been hypothesized that selective antagonism of the D3 DAR may be effective in treating psychosis without inducing the motor side effects typically seen with D2 DAR antagonists.
This part of the project aims to discover novel antagonist.
NIH Chemical Genomics Center [NCGC]
NIH Molecular Libraries Probe Centers Network [MLPCN]
Assay Submitter (PI): David Sibley, NINDS
Freshly passaged cells are plated in 1536 well white, solid bottom plates at a density of 1500 cells/well in 3microl of complete media. After an overnight incubation at 37 degrees C in 5% CO2, cells are loaded with 23nl of test compound from the compound library (as well as dopamine controls) using a 1536 pintool and incubated at 37 degrees C for 90 minutes. Two microliters of DiscoveRx reagent is then added to all cells, and they are incubated for an additional 30 - 60 minutes at room temperature. Following incubation, luminescence is measured on a ViewLux CCD-based luminometer reader using a 20 sec exposure time.
% is scaled to controls: 0 for no effect and ±100 for the full control effect.

SMILES | max response, negative = inhibition
O=C(CCN1CCCCC1)NCC(=O)Nc1ccc(Br)cc1C(=O)c1ccccc1 | -29.9%
COc1c(O)ccc2c1-c1c3c(cc4c1C(C2)N(C)CC4)OCO3 (stereo not given) | -20.5%
Cn1cc(C(=O)OCC(=O)N2CCCC2)c2ccccc21 | 0%
O=C(O)C1CSC(c2cccnc2)N1 (stereo not given) | -75.1% (active)
CN1CCC(OC(=O)c2cccc(F)c2)CC1 | -13.8%
Cc1ccc(CN2CCCC(C(=O)c3ccc4c(c3)OCO4)C2)cc1C (stereo not given) | -74.3% (active)
Cc1nc2ccccn2c1P(=S)(N1CCCCC1)N1CCCCC1 | 12%
CCOC(=O)C1CN(C)CCC1=O (stereo not given) | -50.3% (active)
CCOc1ccc(CN(CCCl)CCCl)cc1C(=O)OC | -27.4%
O=C(Cc1ccccc1[N+](=O)[O-])N1CCN(Cc2ccc3c(c2)OCO3)CC1 | -4.07%
CSc1ccc(C(=O)C2CCCN(Cc3ccn[nH]3)C2)cc1 (stereo not given) | 2.56%
Cc1ccc(P(=S)(c2ccc(C)o2)N2CCOCC2)o1 | 14%
COc1cccc(CN2CCCC(C(=O)c3ccccc3SC)C2)c1O (stereo not given) | -25.9%
CCN1CC2C3CCC(C)(O3)C2C1 (stereo not given) | -7.4%
COc1ccc(N=Cc2c(O)n(C)c(=O)[nH]c2=O)cc1 | -8.25%
Oc1cc2c(cc1CN1CCN(c3ccccc3)CC1)OCO2 | -71.5% (active)
CCC(=O)OC(Cc1ccccc1)(c1ccccc1)C(C)CN(C)C (stereo not given) | -66% (active)
CC(C)c1ccc(OCC(=O)N2CCN(C)CC2)c(Br)c1 | -52% (active)
CN1CCN(Cc2ccccc2C(F)(F)F)CC1 | -22.2%
Fc1ccc(N2CCN(Cc3ccc4c(c3)OCO4)CC2)cc1 | -111% (active)
CC(C)Oc1cccc(C(=O)C2CCCN(C3CCOCC3)C2)c1 (stereo not given) | -5.82%
COc1ccc(C(=O)C2CCCN(Cc3ccc(C)s3)C2)cc1OC (stereo not given) | 1.99%
c1cc2c(cc1C1OCC3C(c4ccc5c(c4)OCO5)OCC13)OCO2 (stereo not given) | 1.57%
CCOC(=O)CC(SP1(=S)OCC2(CCCCO2)C(C2CCCCO2)O1)C(=O)OCC (stereo not given) | 0.24%

SMILES | max response, negative = inhibition
CN(C)CCN(CC1CCCN(Cc2ccccc2F)C1)C(=O)Cc1ccc(F)c(F)c1 (stereo not given) | -0.712%
Cc1ccsc1C(=O)C1CCCN(Cc2ccc(O)cc2)C1 (stereo not given) | -22.3%
CN1CCN(C(=O)COc2ccc(C(C)(C)C)cc2Br)CC1 | 0%
c1cncc(CNCCc2c[nH]c3ccccc23)c1 | 14.8%
Cc1ccc(Cn2nnnc2CN2CCC(n3nnc4ccccc43)CC2)cc1 | -69% (active)
O=C1NCN(c2ccccc2)C12CCN(C(c1cccs1)c1nnnn1C1CCCCC1)CC2 (stereo not given) | -8.63%
CC(C)CN1Cc2cc(N3CCCCC3)ccc2-n2nncc2C1 | -13.6%
Cc1ccc(Cn2c(C)c3cnn(CC(=O)N4CCC5(CC4)OCCO5)c(=O)c3c2C)cc1 | 3.94%
c1cncc(CNC2=NCCC2)c1 | -0.0969%
CC(C)n1c(=O)c(C=Nc2ccc(Br)cc2)c(O)n(Cc2ccco2)c1=O | -0.258%
O=c1[nH]c2ccccc2n1C1CCN(C(c2ccccc2)c2nnnn2Cc2ccccc2)CC1 (stereo not given) | 71.4%
C[C@]12CCC3C(CC[C@H]4[C@H](O)[C@H](O)CC[C@]34C)C1CC[C@@H]2O (stereo not given in full) | 2.6%
COC(=O)C1=C(c2ccc(OCc3ccccc3)cc2)C[C@@H]2CC[C@H]1N2C(=O)NCc1ccc(Cl)cc1 | -2.39%
CCOC(=O)[C@]12Cc3ccccc3[C@H]1N(C1CCCCC1)C(=O)c1cc(OC)ccc12 | -14.9%
C[C@]12CC[C@H](O)CC1=C([N+](=O)[O-])CC1C2CC[C@@]2(C)C1CC[C@@H]2O (stereo not given in full) | 10.3%
CCOc1cccc(=NC2CCCCC2)c2c(C)[nH]c(C)c12 | 13.5%
C=CCN1C(=O)NC(=O)/C(=C/c2ccc(OCC(=O)Nc3ccc(C)cc3)cc2)C1=O | -2.43%
CCN1CCN(Cc2cc(OC)c3c(c2)OCO3)CC1 | 2.18%
CC1(C)Cc2c(C#N)c(N3CCNCC3)nc(-c3ccco3)c2CS1 | -15.4%
COC1=C[C@@H]2[C@@H]3Cc4ccc(OC)c(O)c4[C@]2(CCN3C)CC1=O | 2.57%
CCC(=O)CC(c1ccc([N+](=O)[O-])cc1)c1c(O)c2ccccc2oc1=O (stereo not given) | -88.6% (active)
O=[N+]([O-])c1ccc(C2C3C(c4ccccc4)=NC4(CCCCC4)N32)cc1 (stereo not given) | 4.9%
Cc1ccc(C2CN(C)CC2C(=O)c2ccc(F)cc2)cc1 (stereo not given) | -102% (active)
Cn1c(O)c(C(=Nc2ccc(F)cc2)c2ccccc2)c(=O)n(C)c1=O | -8.88%

SMILES | max response, negative = inhibition
c1ccc(N2Cc3ccccc3-n3nncc3C2)nc1 | -20.4%
C[C@H]1CN([C@@H](C)CO)C(=O)CCCn2nncc2CO[C@H]1CN(C)C(=O)Oc1cccc2ccccc12 | 27%
Cc1ccc(-n2c(-c3ccc([N+](=O)[O-])cc3)nc3ccccc3c2=O)cc1 | 7.83%
O=C(N/N=C/c1c(O)n(C2CC2)c(=S)[nH]c1=O)c1ccccc1 | -25.4%
CC(=O)NC(=O)NC(C)Cc1ccccc1 (stereo not given) | 0%
Fc1cccc(F)c1CN1CCN(Cc2c(F)cccc2F)CC1 | -59.3% (active)
Cc1cc(=O)oc2c(C)c(OCC(=O)N3CCN(Cc4ccc5c(c4)OCO5)CC3)ccc12 | 0.853%
Cc1cccc(NC(=O)N2CC3CC(C2)c2cccc(=O)n2C3)c1 (stereo not given) | 8.44%
O=c1[nH]c2ccccc2n1C1CCN(C(c2ccnc3ccccc23)c2nnnn2Cc2ccccc2)CC1 (stereo not given) | 9.58%
COc1ccc2c(c1O)-c1cccc3c1[C@@H](C2)N(C)CC3 | -64.4% (active)
Cc1nc2nc(C)c(CCC(=O)N3CCC4(CC3)OCCO4)c(C)n2n1 | -10.8%
CC(=O)OC1C2(CC3N4C(=O)C5(CO)SSC4(CC31O)C(=O)N5C)OC(C)C(C)(C)C2=O (stereo not given) | -98.1% (active)
CCOC(=O)[C@]12Cc3cc(OC)ccc3[C@H]1N(C(C)C)C(=O)c1ccccc12 | 0.502%
c1ccc(C(CN2CCCCC2)c2ccccc2)cc1 | 5.85%
Fc1ccc(C2N3CCCN23)cc1 (stereo not given) | 17.3%
CC1CCC(N(C)C2CCN(C)CC2)CC1 (stereo not given) | -17.4%
CCN1CCN(C(=O)Cc2coc3cc(C)cc(C)c23)CC1 | -9.21%
O=C1NC(=O)C(Cc2ccccc2)C(=O)N1 | 4.35%
Cc1cccc(-n2c(C)nc3cc(C(=O)N4CCC5(CC4)OCCO5)ccc32)c1 | -5.12%
O=P(OC1=CCCCC1)(c1ccccc1)c1ccccc1 | 16.2%
CCOC(=O)C(O)(c1ccc(NC(=O)c2ccco2)c(OC)c1)C(F)(F)F (stereo not given) | 44%
COc1ccc(-n2nnnc2C(c2cccc3ccccc23)N2CCC(n3c(=O)[nH]c4ccccc43)CC2)cc1 (stereo not given) | 117%
CN(C)CC1Oc2ccccc2OC1(O)c1ccccc1 (stereo not given) | -95.3% (active)
COc1cc(C(c2c(O)c3ccccc3oc2=O)c2c(C)n(C)n(-c3ccccc3)c2=O)ccc1O (stereo not given) | 9.1%

SMILES | max response, negative = inhibition
COc1ccc(C2C=C(C)Oc3c2c(=O)oc2ccccc32)cc1OC (stereo not given) | 1.55%
O=C(COC(=O)Cc1ccccc1)Nc1ccc(F)cc1 | 6.49%
COc1ccc(C(=O)C2CN(C)CC2C(=O)c2ccc(OC)cc2)cc1 (stereo not given) | -1.15%
OC(Cn1c2ccccc2c2ccccc21)C[n+]1ccccc1 (stereo not given) | -9.75%
CC(Cc1ccccc1)NCCC(c1ccccc1)c1ccccc1 (stereo not given) | -75.4% (active)
CC(=O)C1(O)CCC2C3CCC4=C(Cl)C(=O)CCC4(C)C3CCC21C (stereo not given) | -13.9%
COc1ccccc1CN1CCN(C(=O)Cc2ccccc2)CC1 | -24%
CC(C)c1ccc(OCC(=O)N2CCCN(C)CC2)cc1 | -7.58%
COC(=O)CN(CCCl)P1(=O)OCCCN1CCCl (stereo not given) | 9.55%
Clc1cccc(Cl)c1Cl | -21.5%
O=C1C2CCN(CC2)C1(CO)CO | 5.89%
CCn1cc(CN2CCCC(C(=O)c3cccc(C(F)(F)F)c3)C2)cn1 (stereo not given) | -84.1% (active)
CCC1(CC(C)c2ccccc2)C(=O)NC(=O)NC1=O (stereo not given) | 6.61%
CN(C)S(=O)(=O)c1cc(C(=O)N2CCC(C(=O)O)(c3ccccc3)CC2)ccc1Cl | -1.23%
Clc1ccc2nc3c(c(-c4ccccc4)c2c1)CNCC3 | -1.49%
CCC/C(=N\O)c1c[nH]c2ccccc12 | -19.7%
Cc1cc2ccccn2c1C(C[N+](=O)[O-])c1c(F)cccc1Cl (stereo not given) | -52.4% (active)
Cc1cc(C)cc(NC(=S)NC2CC3CCCC(C2)N3Cc2cccs2)c1 (stereo not given) | -81.8% (active)
CC(=O)N1CN2CN(C(C)=O)CC(C(=O)c3ccc(Br)cc3)(C2)C1 | 2.09%
CC(=O)NCC1=C(c2ccc3ccccc3c2)C[C@@H]2CC[C@H]1N2Cc1ccco1 | -16.9%
CC(C)c1ccc(O)c(CN2CCN(c3ccccc3)CC2)c1 | -71% (active)
COC(=O)C[C@H]1CC[C@H]2NC[C@@H](O)COC[C@@H]2O1 | 0.0579%
Nc1ccc(C(=O)N/N=C2/CN3CCC2CC3)cc1 | -6.03%
